Experimental data: PubChem BioAssay AID1508619 (National Center for Advancing Translational Sciences (NCATS), 2020)
Inconclusive results are not listed. A call without a number means that no potency is given here. Activity calls are given as the source filed them. Calls follow the shape of the dose curve; as a rule, active = well fitted inhibition curve with a large enough effect; inconclusive = small, poorly fitted or top-dose-only effect; inactive = no such curve, though single readings can be large or run the other way.
Potency is read from the fitted curve at half-maximal effect.

Experiment: Counterscreen qHTS for Identification of Calcium Integrin Binding Protein 1 (CIB1) Competitor
Settings: series mostly up to 114 µM
In short: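 Counterscreen FP assay: CIB1-GST 1 uM in 5 mM HEPES pH 7.4, 125 mM NaCl, 5 mM CaCl2, 0.01% Tween20, with compounds up to 114 uM for 15 min, then 100 nM FITC-labelled scrambled peptide, 15 min, polarization read ex 480/em 540.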
With `O=C1CCC2=C1C1(CCCC1)N=C(Nc1nc3ccccc3o1)N2` the Potency was “inactive”. For `O=C(Cc1ccccc1)NC(c1ccco1)c1cc(Cl)c2cccnc2c1O` (stereo not drawn), the Potency was “inactive”. For `Cc1ccc(C(=O)Nc2ccc(S(=O)(=O)O)c3cc(S(=O)(=O)O)cc(S(=O)(=O)O)c23)cc1NC(=O)c1cccc(NC(=O)Nc2cccc(C(=O)Nc3cc(C(=O)Nc4ccc(S(=O)(=O)O)c5cc(S(=O)(=O)O)cc(S(=O)(=O)O)c45)ccc3C)c2)c1`, the Potency was “inactive”. With `O=c1c2ccccc2nc2sc(NS(=O)(=O)c3ccc4c(c3)CCC4)nn12` the Potency was “inactive”. For `CC1CCC2(C1)N=C(Nc1nc3ccccc3o1)NC1=C2C(=O)CCC1` (stereo not drawn), the Potency was “inactive”. For `Cc1c(C)n(Cc2ccc(-c3ccccc3C(=O)O)cc2)c2ccc(C(=O)N[C@@H](C)c3ccc([N+](=O)[O-])cc3)cc12`, the Potency was “inactive”. For `Cc1ccc(C)n1-c1cccc(C(=O)O)c1`, the Potency was “inactive”. With `CCc1ccc(NC(=O)C(=O)NNC(=O)c2cccs2)cc1` the Potency was “inactive”. With `O=c1[nH]nc(Sc2ncc([N+](=O)[O-])s2)n1-c1ccc2c(c1)OCCO2` the Potency was “inactive”. With `O=C(Cc1ccc(Cl)c(Cl)c1)Nc1ccc(S(=O)(=O)Nc2cccc(C(=O)O)c2)cc1` the Potency was “inactive”. In the case of `CC(=O)NC(c1cccs1)c1cc(Br)c2cccnc2c1O` (stereo not drawn), the Potency is reported as “inactive”. For `COC(=O)c1cc(Cl)ccc1NS(=O)(=O)C(F)(F)F`, the Potency was “inactive”. In the case of `CCC(=O)NC(c1cccs1)c1cc(Br)c2cccnc2c1O` (stereo not drawn), the Potency is reported as “inactive”. With `Cc1ccc2nc3sc(C(=O)NCc4ccco4)cc3cc2c1` the Potency was “inactive”. In the case of `O=S(=O)(Nc1nccs1)c1ccc(Nc2nc(-c3ccccc3)cs2)cc1`, the Potency is reported as 50.1 µM (active). In the case of `CCCCCCCCOc1ccccc1C(=O)Nc1ccc(C(=O)OCC[N+](C)(CC)CC)cc1`, the Potency is reported as “inactive”. In the case of `O=C(O)c1ccc(-c2ccc3ncnc(NCc4nccs4)c3c2)o1`, the Potency is reported as “inactive”. For `NC[C@@H](O)c1ccc(O)c(O)c1`, the Potency was “inactive”. For `O=C1CCCC2=C1C(c1cccnc1Br)N=C(Nc1nc3ccccc3o1)N2` (stereo not drawn), the Potency was “inactive”. With `CO[C@@]12[C@H](COC(N)=O)C3=C(C(=O)C(C)=C(N)C3=O)N1C[C@@H]1N[C@@H]12` the Potency was “inactive”. With `O=C(O)C1=NC(C(=O)O)CC(C=CN2c3cc(O)c(OC4OC(CO)C(O)C(O)C4O)cc3CC2C(=O)O)=C1` (stereo not drawn) the Potency was “inactive”. In the case of `COc1ccc2nc(S(=O)Cc3ncc(C)c(OC)c3C)[nH]c2c1` (stereo not drawn), the Potency is reported as “inactive”. With `Cc1ccccc1NC(=O)CN1C(=O)N/C(=C\c2cn(-c3cccc(C(=O)O)c3)cn2)C1=O` the Potency was “inactive”. For `Cc1ccc(S(=O)(=O)Nc2cnccc2C(=O)Nc2nc(-c3ccc(Cl)cc3)cs2)cc1`, the Potency was “inactive”. With `C[n+]1cc2c3c(ccc2c2ccc4cc5c(cc4c21)OCO5)OCO3` the Potency was “inactive”. With `CCN(CC)C(=S)SSC(=S)N(CC)CC` the Potency was “inactive”. In the case of `O=S(=O)(c1ccc2nc(Cl)c(Cl)nc2c1)N1CCN(S(=O)(=O)c2c(F)cccc2F)CC1`, the Potency is reported as “inactive”. For `Cc1ccc([S+](=O)([O-])Nc2nn3c(=O)c4ccccc4nc3s2)cc1C`, the Potency was “inactive”. In the case of `CC1(C)N=C(Nc2nc3ccccc3o2)NC2=C1C(=O)CCC2`, the Potency is reported as “inactive”. For `COC(=O)c1ccc(O)c2ncc(-c3ccc(C(=O)NCCCN(C)C)cc3)cc12`, the Potency was “inactive”. In the case of `O=[S+]([O-])(Nc1nccs1)c1ccc(NCc2cc(F)cc(Cl)c2O)cc1`, the Potency is reported as “inactive”. With `NC(=O)C1CCN(c2ncc(Br)s2)CC1` the Potency was 39.8 µM (active). For `N#Cc1ccc(NS(=O)(=O)c2ccc(NC(=O)Cc3ccc(F)c(Cl)c3)cc2)cc1`, the Potency was “inactive”.
